# Results with a measured potency or affinity are listed apart. Values without a mark were called inactive.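 The calls were made as follows: active = compounds lowering viability with a fitted half-maximal potency at or below twice the top tested dose; inconclusive = flat fit showing 30 to 70% loss, or poor fit; inactive = the rest.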
# Test: melanocyte viability loss, MITF-dependent cells, cell-based, plate reader, dry powder, cytotoxicity control, dose response (AID 651920)
# Settings: primary human melanocytes viability, ATP luminescence, 24 h; series mostly up to 35 µM; activity change, negative = viability loss: at the top concentration
row,Compound,"activity change, negative = viability loss"
1,CN1CCN(C2=C(Nc3ccc(F)cc3F)C(=O)c3ccccc3C2=O)CC1,3.7%
2,O=C1C(Nc2ccc(Cl)cc2)=C(N2CCCC2)C(=O)c2ccccc21,-6.05%
3,NC1=C(NS(=O)(=O)c2ccccc2)C(=O)c2ccccc2C1=O,8.49%
4,O=C1C=C(Nc2ccccc2)C(=O)c2ccccc21,6.12%
5,O=C1C(Nc2cccc(Cl)c2)=C(N2CCCC2)C(=O)c2ccccc21,-2.73%
6,NC1=C(NS(=O)(=O)c2ccc(Br)s2)C(=O)c2ccccc2C1=O,6.49%
7,Cc1ccc(NC2=CC(=O)c3ccccc3C2=O)cc1,3.64%
8,CC(C)N1CCN(C2=C(Nc3ccc(F)cc3)C(=O)c3ccccc3C2=O)CC1,4.05%
9,CCN1CCN(C2=C(Nc3ccc(F)cc3F)C(=O)c3ccccc3C2=O)CC1,12%
10,O=C1C(Nc2ccc(F)cc2)=C(N2CCCCC2)C(=O)c2ccccc21,-0.278%
11,NC1=C(NS(=O)(=O)c2cccs2)C(=O)c2ccccc2C1=O,8.73%
12,NC1=C(NS(=O)(=O)c2ccc(Br)cc2)C(=O)c2ccccc2C1=O,0.856%
13,O=C1C(Nc2ccc(Br)cc2)=C(N2CCCCC2)C(=O)c2ccccc21,4.72%
14,CC(C)N1CCN(C2=C(Nc3ccc(F)cc3F)C(=O)c3ccccc3C2=O)CC1,-11.3%

# Reference: PubChem BioAssay AID651920 (Broad Institute, 2012)
